Screens deposited in PubChem by several laboratories.
APOBEC3A inh = blocks human APOBEC3A ssDNA deamination | AID 493011 | recombinant A3A, FAM/TAMRA ssDNA deamination fluorescence | P31941 | inhibition, % at 20 µM | hit rate 0.41% among 330,000;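 active = at least 40% inhibition at 20 µM here, with at most 30% in a related deaminase screen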;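 note: plate controls were A3A with DMSO for no effect and wells lacking A3A enzyme for full effect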
Target sequence (P31941 whole entry, looked up): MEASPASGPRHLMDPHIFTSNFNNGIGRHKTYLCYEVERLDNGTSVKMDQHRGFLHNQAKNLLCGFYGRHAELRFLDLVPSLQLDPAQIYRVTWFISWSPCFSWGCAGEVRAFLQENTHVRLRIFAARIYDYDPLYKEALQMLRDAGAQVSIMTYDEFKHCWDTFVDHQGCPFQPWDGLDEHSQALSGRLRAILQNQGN
APOBEC3G inh = blocks human APOBEC3G single-stranded DNA deamination. Q9HC16. recombinant A3G, ssDNA deamination FAM/TAMRA fluorescence. inhibition, % at 20 µM. hit rate 0.28% among 330,000. AID 493012;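 active = inhibition of at least 40% at 20 µM, with no more than 30% in the related APOBEC3A deaminase screen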;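 note: plate controls were DMSO wells with A3G for no effect and wells lacking A3G enzyme for full effect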
MIN6 prolif = inducers of beta-cell replication in MIN6 cells | proliferation, % at 10 µM | MIN6 cells proliferation, ATPlite luminescence, 48 h; cells starved in 0.2% serum; 100% = growth in 10% serum | hit rate 0.29% among 330,000;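 active = compounds whose signal lies at least 3.5 SD above the mean of all wells on their plate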;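 note: 0% = DMSO-treated cells in low-serum medium and 100% = 10% serum control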
CendR NRP1 mod = modulators of CendR peptide binding to human neuropilin-1 | inhibition, % at 25 µM | O14786 | FAM-RPARPAR peptide binding to NRP-1, fluorescence polarization | hit rate 0.85% among 360,000;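 active = inhibition or corrected inhibition above about 18%, plus a signal ratio from 0.5 to 1.5, limit read from the data, passing the limit was not always enough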
VLA-4 inh = inhibition in a human VLA-4 binding assay. inhibition, % (about 7 µM as worked out from the volumes in the protocol). hit rate 0.2% among 330,000. VLA-4 expressing cells, ligand binding flow cytometry. P13612. AID 2557; in the data active = inhibition above about 50%
* hit, by the source's call; . = no result given; ! = not active in a repeat. Compounds with a hit are over-represented: about 1.8% of the library has one in this group of screens.

SMILES	APOBEC3A inh	APOBEC3G inh	MIN6 prolif	CendR NRP1 mod	VLA-4 inh
COCCNC(=O)C1CC(c2ccc(C(F)(F)F)cc2)=NO1 (centres undefined)	2	0	-1	28*	-7
CC12CNCC(C)(CN(C(c3ccccc3)c3ccccc3)C1)C2	2	7	-6	31*	1
COc1ccc(/C=N/NC(=O)c2cccc(NC(=O)c3ccccc3Cl)c2)c(OC)c1	5	0	1	32*	16
C=CC[C@@H](Cc1ccc(F)cc1)C(=O)OC[C@@H]1CCCN1C(=O)[C@@H](CC=C)CC(=O)N[C@H](CO)Cc1ccccc1	0	-8	-4	7	3
Cc1ccc(CN2CCS(=O)(=O)CC2)cc1	2	-1	-3	27*	-1
Cc1ccc(NC(=S)N/C(=N/S(=O)(=O)c2ccccc2)c2ccccc2)cc1	-4	-6	-3	22*!	1
CC(OC(=O)C1=COCCO1)C(=O)Nc1cc(S(=O)(=O)N2CCCCC2)ccc1Cl (centres undefined)	-4	-8	0	23*	18
CN1C[C@@H]2C(c3ccc(Cl)nc3)C3(c4ccccc4)CC2(C3)[C@H]1c1ccccc1 (some centres undefined)	2	-5	-8	23*	-1
COC(=O)c1c(C(=O)OC)c(-c2ccccc2)n2c1CS(=O)(=O)C2	1	-1	0	6	-3
O=C(NCCCN1CCCC1=O)Nc1ccc(Cl)cc1Cl	-3	-2	-2	13	-4
CCCC1CC(CSC(=N)N)OC1=O (centres undefined)	-1	-4	-2	27*	-4
CCN1CCN(c2ccc(S(=O)(=O)N3CCCCC3)cc2NC(=O)c2cccc(F)c2)CC1	8	-11	-1	13	1
C/C=C/c1cccc(-c2nc(C(=O)N3CCCCC3)cc3c2[C@H](CCO)N(C(=O)NC(C)C)C3)c1	.	.	.	22*	.
FC(F)(F)c1cc(-c2cccs2)nc2cc(-c3ccccc3)nn12	0	-7	-4	-9	3
COc1cc2cc(OC(C)=O)c3cc4c(cc3c2c(OC)c1OC)OCO4	.	.	.	3	.
Cc1c(C(=O)Nc2ccc(S(=O)(=O)N(C)C3CCN(C)CC3)cc2)oc2ccccc12	1	-5	-8	20	37
CNC(=S)NNC(=O)c1ccccc1Cl	-6	-13	-3	25*	21
CN(C)c1ccc(S(=O)(=O)N2CCC(Cc3ccccc3)CC2)cn1	-2	-5	-4	-4	-2
O=c1[nH]c(-c2cccnc2)nc2ccccc12	5	-1	-1	-5	1
NC(=O)C1CC(=O)N(c2ccc(OCC(=O)N3CCCC3)cc2)C1 (centres undefined)	.	.	.	28*	.
Cc1cc(NC(=O)CCC(=O)N(Cc2ccco2)C2(C(=O)NC3CCCC3)CCCCC2)no1	-1	-2	3	19*	-11
COc1ccc(Cn2cc(C(=O)O)c(=O)c3ccccc32)cc1	-2	-3	0	7	-5
O=C(NCc1cc(C(F)(F)F)cc(C(F)(F)F)c1)C1CC(c2ccccc2F)=NO1 (centres undefined)	2	-6	-3	28*	.
CC(C)n1nccc1NC(=O)COC(=O)c1ccc(NC(N)=O)cc1	-1	2	-2	24*	-1
COc1ccc(S(=O)(=O)N2CCN(C(=O)CN3C(=O)NC4(CCCC4)C3=O)CC2)cc1	12	0	4	-4	-4
SMILES	APOBEC3A inh	APOBEC3G inh	MIN6 prolif	CendR NRP1 mod	VLA-4 inh
COc1ccccc1CNC(=O)OCc1nccnc1C(=O)Nc1ccc(Br)cn1	-1	-4	-1	8	3
CCCCC[C@@H]1C=C(C(=O)O)[C@H](c2ccc(C)cc2)N1S(=O)(=O)c1ccc(C)cc1	0	-3	-3	-3	-9
O=C(NCc1ccccc1)C(c1ccc(F)cc1)N1CCN(c2ccccc2F)CC1 (centres undefined)	.	.	.	7	.
O=C(NCCc1cn[nH]c1)c1ccc2oc(CCc3ccccc3)nc2c1	.	.	.	-17	.
CCc1nn(C(CC)C(=O)NCc2cccc(OC)c2)c(=O)c2cc3occc3n12 (centres undefined)	-7	-8	8	11	3
COc1ccc(-n2c(CNC(=O)c3cccs3)n[nH]c2=S)cc1	0	2	0	31*	9
CC1CC(C)CN(CCCNC(=O)c2nn(C)c3c2CS(=O)(=O)c2ccccc2-3)C1 (centres undefined)	-7	-6	0	4	-102
